Some test systems named below: NCI-H23 lung; NCI-H226 lung; NCI-H322M lung; HOP-62 NSCLC; NCI-H460 lung; NCI-H522 lung; A549/ATCC NSCLC; 786-0 renal; COLO 205 colon; DU-145 prostate; K-562 leukemia; MDA-MB-231 breast; RXF 393 renal; SF-268 CNS; SF-295 CNS; SF-539 CNS; UACC-257 melanoma; M14 melanoma; HCT-15 colon; MALME-3M melanoma.
Holding throughout (assay): NCI-60 one-dose screen, 48 h (100 = growth as untreated, 0 = no growth, -100 = all killed)
What all share (details): 10 µM unless noted

Compounds without any hit were thinned out: in the full panel of roughly 83,000, 20% have a hit.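 Percent growth is the endpoint: 0 to 100 indicates growth inhibition (40 means 60% inhibition), 0 means no net growth, and negative values indicate cell death.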 Unmarked numbers belong to inactive results. Calls of active or inactive are those of the source. The calls were made as follows: active = growth percent below 10; inactive = the rest.

As to `O=C1CC(=O)N(c2ccccc2)O1`, the growth in the test with NCI-H23 lung was 108%; with NCI-H226 lung, 91.2%; in the test with NCI-H322M lung it was 108%; with HOP-62 NSCLC, 92.3%; in the test with NCI-H460 lung it was 111%; in the test on NCI-H522 lung, 95.6%. The growth with A549/ATCC NSCLC is 107%; in the test with 786-0 renal it was 105%; in the test with COLO 205 colon, 92.3%; in the test with DU-145 prostate, 105%; with K-562 leukemia it was 111%; in the test with MDA-MB-231 breast it was 87.6%. The growth was 109% in the test on RXF 393 renal; 109% in the test with SF-268 CNS; 101% in the test on SF-295 CNS; 93.6% in the test on SF-539 CNS; 106% with UACC-257 melanoma; 99.9% with M14 melanoma. Also, the growth with HCT-15 colon is 102%.

For the compound `COC(=O)CCC1=C(C)C(C)=N/C1=C\c1[nH]c(-c2ccc[nH]2)cc1OC`, the growth is 0.999% (active) in the test with NCI-H23 lung; 20.7% in the test on NCI-H226 lung; 12.1% in the test on NCI-H322M lung; -3.16% (active) in the test on HOP-62 NSCLC; 0.969% (active) in the test on NCI-H460 lung; -62.7% (active) in the test on NCI-H522 lung. Besides, the growth is 11.1% in the test on A549/ATCC NSCLC; 10.1% in the test on 786-0 renal; 12.9% with COLO 205 colon; 9.9% (active) with DU-145 prostate; -16.4% (active) in the test with K-562 leukemia; -33.4% (active) in the test on MDA-MB-231 breast. Also, the growth with RXF 393 renal was 23.3%; in the test with SF-268 CNS, 25.3%; with SF-295 CNS it was -44.6% (active); with SF-539 CNS, -9.38% (active); in the test with UACC-257 melanoma it was -1.25% (active); with M14 melanoma it was 9.58% (active). Moreover, the growth in the test with HCT-15 colon is -2.64% (active).

On to `COc1cccc(/C=C2\COc3ccc(O)c(O)c3C2=O)c1OC`, for which the growth in the test with NCI-H23 lung was 60.5%; in the test with NCI-H226 lung it was 62.8%; in the test on NCI-H322M lung, 32.7%; with HOP-62 NSCLC it was 19%; with NCI-H460 lung it was 3.8% (active); in the test with NCI-H522 lung it was -33.3% (active). In addition, the growth with A549/ATCC NSCLC was 32.5%; in the test with 786-0 renal it was -6.52% (active); in the test with COLO 205 colon, 72.7%; in the test with DU-145 prostate, 2.64% (active); with K-562 leukemia, -5.62% (active); in the test with MALME-3M melanoma, -75.9% (active). Also, the growth in the test on MDA-MB-231 breast was -34.4% (active); with SF-268 CNS, 17.4%; in the test on SF-295 CNS, 83.2%; in the test with SF-539 CNS, -73% (active); with UACC-257 melanoma it was 26.8%; in the test with HCT-15 colon, -10.7% (active).

On to `ClC1=C(Cl)C(Cl)=C(Cl)C1=C/C=C/c1ccccc1`, for which the growth is -45.9% (active) in the test on NCI-H23 lung; -70.5% (active) in the test on NCI-H226 lung; -27.8% (active) with NCI-H322M lung; -68.2% (active) in the test on HOP-62 NSCLC; 0.0738% (active) in the test on NCI-H460 lung; -52.4% (active) in the test on NCI-H522 lung. Moreover, the growth is -58% (active) with A549/ATCC NSCLC; -71.3% (active) in the test with 786-0 renal; -90.6% (active) in the test on COLO 205 colon; -46.5% (active) in the test with DU-145 prostate; -18.9% (active) with K-562 leukemia; -38.8% (active) in the test with MALME-3M melanoma. The growth in the test on MDA-MB-231 breast was -17.2% (active); with SF-268 CNS, -48.7% (active); in the test with SF-295 CNS, -2.39% (active); in the test on SF-539 CNS, -92.4% (active); in the test on UACC-257 melanoma, -80.7% (active); in the test on M14 melanoma it was -55.6% (active). Also, the growth in the test with HCT-15 colon was -77% (active).

On to `C=CCOc1ccc2c(c1)CC[C@@H]1[C@@H]2CC[C@@]2(C)[C@H]1CC[C@]2(C)O`, for which the growth is 92.8% in the test on NCI-H23 lung; 104% with NCI-H226 lung; 81.2% in the test with NCI-H322M lung; 109% with HOP-62 NSCLC; 46.3% in the test with NCI-H460 lung; 60.3% with NCI-H522 lung. The growth is 80.3% in the test on A549/ATCC NSCLC; 93.8% with 786-0 renal; 75.6% with COLO 205 colon; 121% with DU-145 prostate; 4.02% (active) with K-562 leukemia; 64.7% in the test with MDA-MB-231 breast. The growth in the test on RXF 393 renal is 106%; in the test on SF-268 CNS it was 85.7%; in the test on SF-295 CNS, 94.8%; in the test with SF-539 CNS, 76.5%; in the test with UACC-257 melanoma it was 53.9%; in the test on M14 melanoma, 88.7%. Further, the growth in the test with HCT-15 colon is 65.2%.

With `COc1ccc(/C(=C2\O[C@@H]([C@H](O)CO)[C@H]3OC(C)(C)O[C@@H]23)c2cc(OC)c(OC)c(OC)c2)cc1O`, the growth with NCI-H23 lung is 89.8%; in the test on NCI-H226 lung, 110%; with NCI-H322M lung, 109%; in the test on HOP-62 NSCLC, 88.4%; in the test on NCI-H460 lung it was 107%; in the test on NCI-H522 lung, 57.5%. The growth was 89.4% with A549/ATCC NSCLC; 94.3% in the test on 786-0 renal; 126% in the test with COLO 205 colon; 87.1% in the test with DU-145 prostate; 12.6% in the test on K-562 leukemia; 75.7% in the test with MALME-3M melanoma. The growth in the test on MDA-MB-231 breast was 97%; in the test with SF-268 CNS, 71.1%; in the test on SF-295 CNS it was 92.5%; with SF-539 CNS, 68.2%; with UACC-257 melanoma it was 97.9%; with M14 melanoma, 47.7%. The growth in the test with HCT-15 colon was 62.2%.

For the compound `CCCCCCC(C)(O)c1ccccc1` (stereo unspecified), the growth is 102% with NCI-H23 lung; 106% in the test with NCI-H226 lung; 126% in the test with NCI-H322M lung; 105% with HOP-62 NSCLC; 110% in the test on NCI-H460 lung; 100% in the test on NCI-H522 lung. Moreover, the growth with A549/ATCC NSCLC is 110%; in the test with 786-0 renal, 108%; in the test on COLO 205 colon, 114%; in the test on DU-145 prostate, 118%; in the test with K-562 leukemia, 101%; in the test with MDA-MB-231 breast it was 109%. Moreover, the growth in the test with RXF 393 renal is 124%; in the test on SF-268 CNS, 107%; in the test with SF-295 CNS it was 125%; in the test on SF-539 CNS it was 110%; in the test with UACC-257 melanoma, 115%; with M14 melanoma, 105%. Also, the growth in the test on HCT-15 colon was 110%.

Take `CC(O)c1nc2c(c(=O)n(C)c(=O)n2C)n1C` (stereo unspecified): the growth with NCI-H23 lung was 114%; in the test with NCI-H226 lung it was 104%; in the test with NCI-H322M lung it was 98.5%; with HOP-62 NSCLC it was 85.5%; in the test on NCI-H460 lung, 107%; with NCI-H522 lung, 90%. Further, the growth in the test with A549/ATCC NSCLC was 91.2%; with 786-0 renal it was 105%; in the test on COLO 205 colon it was 108%; in the test on DU-145 prostate it was 122%; with K-562 leukemia, 116%; in the test with MALME-3M melanoma, 121%. The growth with MDA-MB-231 breast is 117%; in the test on SF-268 CNS it was 107%; in the test with SF-295 CNS it was 108%; in the test on SF-539 CNS it was 102%; in the test on UACC-257 melanoma it was 106%; in the test on M14 melanoma it was 95.6%. Besides, the growth with HCT-15 colon was 104%.
